The campaign covered roughly 1,500 compounds. About 460 (31%) were called active. Not shown: some 1% with an inconclusive outcome. These entries were drawn from the full list. Results with a measured potency or affinity are listed apart. A number with no mark means an inactive call.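 How the source made its calls: active means curve reaches 40% activation over neutral controls at an AC40 no higher than the top valid tested concentration; inconclusive means no clear call, values can overlap the other calls; inactive means signal moving opposite to the expected increase, and the rest.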

The assay can be described thus: GLuc-reported insulin release enhancers, glucose-stimulated beta cells – cell-based, INS-1E, Gaussia luciferase, luminescence, cherry-pick, set 2, dose response (AID 977607).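 Further: 0% = median of the plate neutral control wells.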 To be noted: INS-1E GLuc insulin secretion reporter, 2-3 h, stronger effect = higher value; at 35 µM, 100% = signal doubled over neutral wells unless noted.
As to `O=C(c1cccs1)N(Cc1ccc(Cl)cc1)C1CCS(=O)(=O)C1` (centres undefined), the max activation was 21.3%.
The same measure for `O=C(c1cccs1)N(Cc1cccc(F)c1)C1CCS(=O)(=O)C1` (centres undefined): 26.2% [at 0.005 µM, 100% = signal doubled over neutral wells]; for `CCOC(=O)C1=NN(C(=O)Nc2cccc(C(F)(F)F)c2)C2C(=O)N(c3cccc(C(F)(F)F)c3)C(=O)C12` (centres undefined): 17.3% [at 3.8 µM, 100% = signal doubled over neutral wells]; for `N#Cc1ccc(-c2ccc3c(c2)[C@@H]2[C@@H](CCN2C(=O)C2CCCC2)[C@@H](CO)N3)cc1`: -29.6%.
Consider `O=C(CCn1nc(-c2ccc(Cl)cc2)ccc1=O)NCCCN1CCCCCC1`, for which the max activation is -17.5% [at 0.005 µM, 100% = signal doubled over neutral wells].
The figure for `CC(C)(C)C1=Nn2c(nnc2C2CCCCC2)SC1` is 27% [at 11 µM, 100% = signal doubled over neutral wells].
Consider `C=CCNc1cc(C)oc(=O)c1C(=O)CCC`, for which the max activation is -21.1% [at 0.015 µM, 100% = signal doubled over neutral wells].
For the molecule `CCN1CCN(CCCNC(=O)c2ccc3c(c2)N(Cc2ccccc2)CCS3)CC1`, the max activation was -25.6% [at 11 µM, 100% = signal doubled over neutral wells].
For `CCOC(=O)c1sc2nc(C)[nH]c(=O)c2c1C`, the max activation is 8.29% [at 0.135 µM, 100% = signal doubled over neutral wells].
Regarding `CCCCc1nc(N)c(C#N)c(-c2ccco2)c1CCC`, the max activation is 35.2%.
On to `COc1ccc(CCNC(=O)CCCc2nnc3n(C)c(=O)c4sccc4n23)cc1OC`, for which the max activation was -17.7% [at 0.0016 µM, 100% = signal doubled over neutral wells].
The same measure for `COc1ccc(CCNC(=O)CCC(=O)c2cccs2)cc1OC`: 35.6% [at 1.2 µM, 100% = signal doubled over neutral wells].
Take `COc1ccc(-n2c3c(c(=O)[nH]c2=O)C(NS(=O)(=O)c2ccc(Cl)cc2)(C(F)(F)F)C(=O)N3)cc1` (centres undefined): the max activation is -27.1% [at 0.015 µM, 100% = signal doubled over neutral wells].
For the molecule `N#Cc1cnn2c(C(F)(F)F)cc(-c3ccccc3)nc12`, the max activation was -14.3% [at 0.0016 µM, 100% = signal doubled over neutral wells].
For the molecule `Cc1cc(C)c(CSc2nnnn2-c2ccc(C(=O)O)cc2)c(C)c1`, the max activation is -11.8% [at 1.2 µM, 100% = signal doubled over neutral wells].
On to `O=C(c1cccnc1)N(Cc1ccccc1)c1ccccc1`, for which the max activation was 25.1%.
For the molecule `CCCNC(=O)C1(C)CCCN(Cc2cccn2C)C1` (centres undefined), the max activation was -16.6% [at 3.8 µM, 100% = signal doubled over neutral wells].
Regarding `CC(=O)Nc1ccc(Cl)c(-c2nc3ncccc3o2)c1`, the max activation was 24% [at 0.005 µM, 100% = signal doubled over neutral wells].
For `CC(C)CCN(CC(=O)NCc1ccc(F)cc1)S(=O)(=O)c1ccccc1F`, the max activation was -38.5% [at 11 µM, 100% = signal doubled over neutral wells].
On to `CCOc1nc(NC(=O)NS(=O)(=O)Oc2ccccc2Cl)nc(-c2ccccc2)n1`, for which the max activation was -20.8% [at 0.0016 µM, 100% = signal doubled over neutral wells].
For the molecule `CC1Oc2ccccc2N(Cc2cccc(F)c2)C1=O` (centres undefined), the max activation is -13.7% [at 0.005 µM, 100% = signal doubled over neutral wells].
The same measure for `Cc1ccc(-c2ccc([C@@H]3[C@@H]4CN(Cc5ccccc5F)C[C@H]3N4)cc2)cc1`: 26.7% [at 0.42 µM, 100% = signal doubled over neutral wells]; for `O=C(NC1CCCC1)C(C1CC1)n1c(-c2ccccn2)nc2ccccc21` (centres undefined): -23.1% [at 0.135 µM, 100% = signal doubled over neutral wells].
The same measure for `CC(C)C(C(=O)NCc1ccco1)N(CC1CCCO1)C(=O)CNS(=O)(=O)c1ccc(F)cc1` (centres undefined): -14.9% [at 11 µM, 100% = signal doubled over neutral wells]; for `CCSc1ncnc2sc3c(c12)CCC3`: 31.4%.
The same measure for `COc1ccccc1-c1cnc2c(Nc3cccc(OC(F)(F)C(F)F)c3)nccn12`: -17.8% [at 11 µM, 100% = signal doubled over neutral wells].
As for `Cc1cccc(CN2C(=O)CSc3ccc(C(=O)NC4CC4)cc32)c1`, the max activation is 41% [at 0.135 µM, 100% = signal doubled over neutral wells].
For the molecule `Cc1cc(NCc2ccccn2)nc2ccccc12`, the max activation was -14.9% [at 0.005 µM, 100% = signal doubled over neutral wells].
For `CCOc1ccc(CCNC(=O)c2cc(C)on2)cc1OCC`, the max activation was -13.4% [at 0.135 µM, 100% = signal doubled over neutral wells].
The figure for `O=C(CN1C(=O)NC(Cc2c[nH]c3ccccc23)C1=O)NCCc1ccccc1` (centres undefined) is 21% [at 11 µM, 100% = signal doubled over neutral wells]; for `COc1ccc(CCn2nnc(-c3ccc(NC(C)=O)c(Cl)c3)n2)cc1` it is -24.6% [at 11 µM, 100% = signal doubled over neutral wells].
Consider `O=c1c2sccc2n(Cc2cccc(F)c2)c(=O)n1-c1ccc(F)cc1`, for which the max activation is -14.5% [at 0.005 µM, 100% = signal doubled over neutral wells].
With `COc1cccc(-c2ccc3c(c2)N(Cc2cccc(F)c2)C(=O)C(C)S3)c1` (centres undefined), the max activation was -26.7% [at 11 µM, 100% = signal doubled over neutral wells].
Regarding `COc1ccc(C2CC(=O)C(c3ccc(C)cc3)=CN2Cc2ccccc2)cc1` (centres undefined), the max activation is -26.2%.
`COc1ccc2nc(CCN(C)C(=O)C3CCC(=O)N(Cc4cccc(F)c4)C3)[nH]c2c1` (centres undefined): the max activation was -20.4%.
The figure for `CN(C(=O)c1ccc(C#N)cc1)c1nnc(-c2cnccn2)s1` is -16.1% [at 0.42 µM, 100% = signal doubled over neutral wells].
In the case of `Cc1cc(C)n(CC(=O)n2c3ccccc3c3ccccc32)n1`, the max activation is 20.6%.
The figure for `CN[C@H]1C[C@@H](c2ccccc2)N(C(C)=O)C[C@H]1CO` is -14% [at 0.135 µM, 100% = signal doubled over neutral wells].
The same measure for `COC(=O)c1ccc(C)c(-n2c(=O)n(Cc3ccccc3)c(=O)c3[nH]cnc32)c1`: -20.8% [at 0.005 µM, 100% = signal doubled over neutral wells]; for `CC1CN(Cc2ccccc2)C(=S)NC1=O` (centres undefined): -25.1% [at 3.8 µM, 100% = signal doubled over neutral wells]; for `Cc1c(C=O)c2ccccn2c1C(=O)c1ccc(F)cc1`: -14.1% [at 0.0016 µM, 100% = signal doubled over neutral wells].
For the molecule `Cc1ccc(C(=O)c2sc3nc4c(cc3c2N)CCC4)cc1`, the max activation is -20.2% [at 3.8 µM, 100% = signal doubled over neutral wells].
As to `O=C(N/N=C/c1ccncc1)c1cc(-c2ccc(Br)s2)[nH]n1`, the max activation was 46.1%.
The figure for `Fc1cccc(-c2nnn3c2nc(Cl)c2ccccc23)c1` is -32% [at 11 µM, 100% = signal doubled over neutral wells]; for `CCc1cc2c(COC(=O)c3cccc(NS(C)(=O)=O)c3)cc(=O)oc2cc1O` it is -16.1%.
Consider `O=C1CCc2cc(S(=O)(=O)N3CCN(c4ccc(F)cc4)CC3)cc3c2N1CC3`, for which the max activation was -14.5% [at 0.0016 µM, 100% = signal doubled over neutral wells].
Take `CC(C)(C(=O)N1CCC1(C)C(=O)NS(=O)(=O)c1cccc(Cl)c1)c1ccccc1` (centres undefined): the max activation is -17.3% [at 0.135 µM, 100% = signal doubled over neutral wells].
`CCOc1ccccc1CNS(=O)(=O)c1cnc[nH]1`: the max activation was -8.34% [at 0.005 µM, 100% = signal doubled over neutral wells].
The figure for `CN1CCN(CC(O)COC(c2ccc(Cl)cc2)c2ccc(Cl)cc2)CC1` (centres undefined) is -16.1% [at 11 µM, 100% = signal doubled over neutral wells].
Consider `COc1ccccc1CSc1nc2c(c(=O)n(C)c(=O)n2C)n1C`, for which the max activation is -16.4%.
Regarding `CC(=O)C(C)n1c(CN(C)Cc2ccccc2)nc2c1c(=O)n(C)c(=O)n2C` (centres undefined), the max activation is 13.8% [at 11 µM, 100% = signal doubled over neutral wells].
Turning to `CCOC(=O)c1nn(-c2ccccc2)c2nc(Nc3ccccc3)cc(=O)n12`, the max activation was -18.7% [at 0.0016 µM, 100% = signal doubled over neutral wells].
With `O=S(=O)(c1ccc(=S)[nH]c1)N1CCCCCC1`, the max activation was 19.7%.
The figure for `Cc1ccc(C(=O)c2sc(Nc3ccccc3)c(C#N)c2N)cc1` is -18.3% [at 0.005 µM, 100% = signal doubled over neutral wells].

Source of the values: PubChem BioAssay AID977607 (Broad Institute, 2014).
